“And” between values parts separate entries of the source, which are not always exact repeats. Equal entries are not always repeated. The campaign covered roughly 360,000 compounds. About 3,800 (1.1%) were called active.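 How the source made its calls: active means compounds causing at least 50% loss of cell viability in the single-dose screen, relative to plate controls; inactive means the rest.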 The entries come from a sample that favours actives as a whole. More than one record can exist for a structure, and the calls need not agree.
Assay: TRAIL-exposed caspase-8 expressing cell killing – NB7+C8 cells, ATPlite luminescence, TRAIL sensitizer project, primary screen (AID 624354)
Settings: at 10 µM, stronger effect = higher value

Row | Structure (SMILES) | inhibition (viability loss, TRAIL sensitization)
1 | CC(=O)Nc1cccc(C(=O)OCC(=O)c2ccc3c(c2)OCO3)c1 | 61.4% (active)
2 | CN(Cc1ccccc1)C(=O)COC(=O)/C=C/c1ccc2c(c1)OCO2 | -10.8% (inactive)
3 | COc1ccc(-c2cn3ccc(C)cc3n2)cc1 | 87.1% (active)
4 | N#CCCn1ncc2ccccc21 | -30.7% (inactive)
5 | O=c1oc2ccccc2cc1-c1cn(-c2ccccc2)c(=S)[nH]1 | 82.7% (active)
6 | CC(C)Nc1ccc(-n2nc3ccccc3[n+]2[O-])cc1 | 54.6% (active)
7 | NC(N)=N/N=C/c1ccc(OCc2ccc(Cl)cc2Cl)cc1 | 50.1% (active)
8 | C[C@@H](Nc1nc(-c2ccccc2)nc2c1oc1ccccc12)C(=O)O | -9.15% (inactive)
9 | CCC(=O)Nc1nnc(S(=O)(=O)N2CCCc3ccccc32)s1 | 18.7% (inactive)
10 | Cc1cc(NC(=O)CCC(=O)N(Cc2ccccc2)C(C(=O)NC2CCCC2)c2ccc(C)o2)no1 (stereo not drawn) | -0.804% (inactive)
11 | COc1cc2c(cc1OC)CN(C(=O)c1cc(S(=O)(=O)N3CCCCC3)ccc1Cl)CC2 | 1.71% (inactive)
12 | COc1ccc(/C=C/c2noc(-c3ccccc3OC(C)=O)n2)cc1 | 12.1% (inactive)
13 | C=CCn1c(C)cc(C(=O)CN2C(=O)c3ccccc3C2=O)c1C | 52% (active)
14 | Cc1ccc(NC(=O)CCC(=O)N2CCC(c3ccccc3)=N2)cc1S(=O)(=O)N1CCCCC1 | 18.8% (inactive)
15 | Cc1ccc(S(=O)(=O)NC[C@H]2O[C@@H](n3cnc4c(N)ncnc43)[C@H](O)[C@@H]2O)s1 | -2.79% (inactive)
16 | CCN(CC(=O)NC1CCS(=O)(=O)C1)c1nc(-c2cccnc2)nc2ccccc12 (stereo not drawn) | 11.4% (inactive)
17 | Nc1ccccc1-c1nc2ccncc2[nH]1 | 12.6% (inactive)
18 | Cc1c(O)c(C)c2c(c1O)C(=O)C[C@@H](c1ccccc1)O2 | 18.2% (inactive)
19 | O=C(CN1CCN(S(=O)(=O)c2ccc(Cl)s2)CC1)NCc1ccc(Cl)cc1 | 15.3% (inactive)
20 | Cc1cc(/C=C2/C(=N)N3C(=NC2=O)SN=C3S(C)(=O)=O)c(C)n1-c1ccccc1 | 72.2% (active)
21 | Cc1ccccc1N(C(=O)CNC(=O)c1cccs1)C(C(=O)NC1CCCC1)c1ccncc1 (stereo not drawn) | 34.8% (inactive)
22 | O=C(COC(=O)c1ccc(O)cc1O)c1ccc2c(c1)OCCO2 | 0.773% (inactive)
23 | CCN(CC(=O)Nc1c(F)cccc1F)C(=O)C1CCC1 | -2.6% (inactive)
24 | C=CCNC(=O)c1ccc2c3n(nc2c1)-c1ccc(C)cc1CO3 | 47.7% (inactive)

Row | Structure (SMILES) | inhibition (viability loss, TRAIL sensitization)
25 | CN(Cc1ccccc1)S(=O)(=O)c1nnc(NC(=O)c2ccccc2F)s1 | -10.5% (inactive)
26 | CC[C@H]1CN2CCc3cc(OC)c(OC)cc3[C@@H]2C[C@@H]1C[C@H]1NCCc2cc(OC)c(OC)cc21 | 53.7% (active)
27 | O=C1C[C@@H]2c3c(cccc3CN1Cc1ccccc1)C[C@@H](O)[C@H]2O | -11.3% (inactive)
28 | Cc1ccc2cccc(OCCCOc3ccccc3CO)c2n1 | -4.7% (inactive)
29 | N/C(=N\OC(=O)CCC1CCCCC1)c1ccccn1 | -5.71% (inactive)
30 | O=C(Nc1c(Br)cc2c(c1Br)Cc1ccccc1-2)C(F)(F)F | 2.23% (inactive)
31 | O=C(COc1ccc2c(C(F)(F)F)cc(=O)oc2c1)Nc1ccc2c(c1)OCCO2 | -2.58% (inactive)
32 | Cc1ccc(N2CCN(c3ccc(C)cc3)C2c2ccccn2)cc1 | -11.7% (inactive)
33 | C=CC(COCc1ccccc1)N(CC(=O)OC)S(=O)(=O)c1cc(Br)ccc1OC (stereo not drawn) | 2.56% (inactive)
34 | CC1(C(=O)NCc2ccco2)Cc2c(-c3ccc4c(c3)OCO4)ccnc2O1 (stereo not drawn) | 14.9% (inactive)
35 | CCn1cc(CNC(=O)c2cc([N+](=O)[O-])c(C)c([N+](=O)[O-])c2)cn1 | 24.5% (inactive)
36 | O=c1oc(-c2ccccc2NS(=O)(=O)c2ccc(Cl)cc2)nc2ccccc12 | 6.47% (inactive)
37 | COc1cccc(/C=C/C(=O)Nc2ccc3c(c2)OCCO3)c1 | 64.9% (active)
38 | Cc1cc(C)c(S(=O)(=O)NN=C2c3ccccc3[C@H]3Cc4csc[n+]4[C@@H]23)c(C)c1 | -3.55% (inactive)
39 | O=C(NCc1cccnc1)c1ccccc1NC(=O)c1c(F)cccc1F | -13.9% (inactive)
40 | C=C1C(=O)[C@]23C[C@H]1CCC2[C@@]1(C)C(C[C@@H]3O)[C@](C)(C(=O)O)CC[C@@H]1O (stereo partly drawn) | 25.6% (inactive)
41 | O=[N+]([O-])c1cccc(C=NN=Cc2ccccc2O)c1 | 11% (inactive)
42 | O=C(O)c1cc(S(=O)(=O)N(Cc2ccccc2)c2ccccc2)ccc1Cl | -9.38% (inactive)
43 | CCOc1ccc(NC(=O)N(CCC(C)C)C(C)c2ccco2)cc1 (stereo not drawn) | -2% (inactive)
44 | CCOC(=O)C1=C(O)/C(=C/c2cc(C)n(-c3ccccc3)c2C)N=C1C | -20.2% (inactive)
45 | Clc1ccc(-c2cc(-c3ccccn3)on2)c(Cl)c1 | 87.7% (active)
46 | O=C(Nc1n[nH]c(C(F)(F)F)n1)c1cccs1 | -2.07% (inactive)
47 | CN1CCC(CN)(N2CCN(c3ccccc3)CC2)CC1 | 6.93% (inactive)
48 | CC1CN(S(=O)(=O)c2ccccc2)C(C)CN1S(=O)(=O)c1ccccc1 (stereo not drawn) | 7.64% (inactive)

Row | Structure (SMILES) | inhibition (viability loss, TRAIL sensitization)
49 | CN1C(=O)[C@H]2[C@@H](/C=C/c3ccccc3)N3C(=O)CN(Cc4ccc(-c5ccccc5)cc4)C(=O)[C@@]3(C)[C@H]2C1=O | 7.89% (inactive)
50 | CC(=O)Nc1ccc(S(=O)(=O)NC(C)C(=O)OCCOc2ccc(F)cc2)cc1 (stereo not drawn) | -1.76% (inactive)
51 | Cc1ccc(C)c(S(=O)(=O)N2CCN(c3ncnc4sccc34)CC2)c1 | 66.5% (active)
52 | CC(=C/c1ccccc1)/C=N/NC(=O)c1cc(C)oc1C | 54.5% (active)
53 | COC(=O)C1=C[C@@H](C(=O)OC)[C@@H]2C3=C(C(=O)[C@]2(C)NC(=O)c2ccccc2)[C@H](C)n2c(=O)n(C)c(=O)n2[C@@H]3C1 | -3.47% (inactive)
54 | Brc1ccc(C2CC(c3ccccc3)=Nc3ccccc3N2)cc1 (stereo not drawn) | 24.3% (inactive)
55 | Cc1cccc(NC(=O)/C=C/c2ccc3c(c2)OCO3)n1 | 79.8% (active)
56 | O=C(CN1C(=O)NC2(CCOc3ccccc32)C1=O)Nc1cccc([N+](=O)[O-])c1 (stereo not drawn) | -2.91% (inactive)
57 | CC(=O)N(Cc1cc(=O)[nH]c2ccccc12)c1ccc(C)cc1C | 1.98% (inactive)
58 | O=C(C[C@H]1C/C=C\C[C@@H](NC(=O)OCC2c3ccccc3-c3ccccc32)C(=O)O[C@@H](c2ccccc2)CNC1=O)N[C@H](CO)Cc1ccccc1 | 73.9% (active)
59 | Cc1noc(C)c1COC(=O)COc1ccc(-c2ccccc2)cc1 | -21.6% (inactive)
60 | O=C(C(=O)N1CCC(c2ccccc2)CC1)c1ccccc1 | -9.02% (inactive)
61 | COc1ccc(Oc2c(Cl)cnn(-c3ccccc3)c2=O)cc1 | 89.7% (active)
62 | COc1cc(NC(=O)c2cncc(-c3ccc(C#N)cc3)c2)cc(C(=O)Nc2cccc(C(F)(F)F)c2)c1 | 33.4% (inactive) and 56.8% (active)
63 | O=C1NC[C@H](Cc2ccc(O)cc2)N(C[C@@H]2CCCN2C[C@H](Cc2ccccc2)N2C[C@H](Cc3ccccc3)N(CC3CCCCC3)C(=O)C2=O)C1=O | -7.58% (inactive)
64 | Cn1cc([N+](=O)[O-])c(C(=O)Nc2ccc3c(c2)OCCO3)n1 | 23.6% (inactive)
65 | CC1(C)CC(=O)C=C(NC2CC(C)(C)NC(C)(C)C2)C1 | -7.42% (inactive)
66 | COc1ccc(C=C(C#N)C#N)c(CSc2ccccn2)c1 | 1.8% (inactive)
67 | O=[N+]([O-])c1ccc(N=NNc2ccc([N+](=O)[O-])cc2)cc1 | 13.8% (inactive)
68 | COc1ccccc1NC1=NC(c2ccc(Cl)cc2)N=C(N)N1 (stereo not drawn) | -3.71% (inactive)
69 | Cc1ccc(-c2cc(C(=O)N/N=C/C=C/c3ccccc3)n[nH]2)o1 | 0.486% (inactive)
70 | CNc1nc(SC)nc(N(C#N)CC(=O)OC)n1 | -0.928% (inactive)
71 | CCOc1ccc(C(C)=O)cc1CSc1nnc(-c2ccncc2)n1CCOC | -21.1% (inactive)
72 | CCCCc1c(-c2ccc(Cl)cc2)ncn1CCc1ccccc1OC | 31.8% (inactive)

Row | Structure (SMILES) | inhibition (viability loss, TRAIL sensitization)
73 | O=C(CN1C(=O)NC(Cc2ccccc2)(Cc2ccccc2)C1=O)NCC1CCCCC1 | -33.8% (inactive)
74 | O=C1C2C3C=CC(C4CC34)C2C(=O)N1c1nccs1 (stereo not drawn) | -2% (inactive)
75 | C/C(=N\NC(=O)c1ccc(C)cc1)C1C(=O)c2ccccc2C1=O | 8.6% (inactive)
76 | CCc1ccc(-c2cc3c(=O)n(CC(=O)NCCCN4CCN(Cc5ccccc5)CC4)nc(C)n3n2)cc1 | 57.1% (active)
77 | COc1ccc(S(=O)(=O)N2CCCC(C(=O)NCCCn3ccnc3)C2)cc1OC (stereo not drawn) | -12.7% (inactive)
78 | CCOc1ccc(CCNC(=O)COC(=O)CCS(=O)(=O)c2ccc(C)cc2)cc1OCC | 6.55% (inactive)
79 | COc1cccc(-c2sc3ccc(OC)cc3c2-c2ccc(OCCN3CCCCC3)cc2)c1 | 12.9% (inactive)
80 | CC1COc2ccccc2N1C(=O)c1ccc(F)cc1 (stereo not drawn) | -8.83% (inactive)
81 | NC(=O)c1ccc(N2CCOCC2)nc1 | -4.39% (inactive)
82 | C=CCN(CC=C)C(=O)COC(=O)c1n[nH]c2ccccc12 | 9.77% (inactive)
83 | COc1ccc(C(=O)NC(Cc2ccc(OC(=O)c3ccc(OC)cc3)cc2)C(=O)O)cc1 (stereo not drawn) | 7.3% (inactive)
84 | O=C(Cc1ccccc1)N1CCN(S(=O)(=O)c2ccc([N+](=O)[O-])cc2)CC1 | -7.16% (inactive)
85 | O=C(NC1=CC(=O)c2ccccc2C1=O)c1ccccc1 | 94.6% (active)
86 | CC(C)(C)c1nc2ccccc2c(=O)n1N1C(=O)c2ccccc2C1=O | 11.4% (inactive)
87 | CC(=O)c1nnn(-c2ccc(Cl)cc2C#N)c1C | 2.75% (inactive)
88 | N#CCCN(C(=S)Nc1ccc(Cl)c(Cl)c1)C1CCCCC1 | -41.1% (inactive)
89 | COc1ccc(CC(N)c2csc(NC(=O)Nc3ccc(C(C)C)cc3)n2)cc1 (stereo not drawn) | 92.1% (active)
90 | CCOC(=O)C1=C(C)OC(N)=C(C#N)C1c1cncc(-c2ccc(F)cc2)c1 (stereo not drawn) | -2.49% (inactive)
91 | Cc1nc2cc(NCc3cccs3)ccc2n1C | 2.96% (inactive)
92 | Cc1ccc(-c2c3c(=O)n(C)c(=O)n(C)c3cn2-n2cnnc2)cc1 | -15.5% (inactive)
93 | CN1CCN(c2ccc(NC(=O)c3ccc4c(c3)OCCO4)cc2Cl)CC1 | 42.3% (inactive)
